Calls of active or inactive are those of the source. Unless noted, no rule for the calls is given here.

The nature of assay [1]: compounds binding Alexa647 anti-His antibody – biochemical, small-molecule microarray, 635 nm fluorescence, artefact control for SMM control protein annotation, primary screen (AID 1128).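 Also: score merges feature fluorescence with signal-to-noise for each printed compound spot.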 The note with it: higher = more signal.
The subject of assay [2] is Human papillomavirus type 1a E7 protein (residues 1-88). Briefly: HPV1a E7 small-molecule binders, primary screen, biochemical, small-molecule microarray, residues 1-88, 635 nm (AID 1129). The note with it: small-molecule microarray binding, fluorescence 635 nm; higher = more signal.
For assay [3], the target named is Focal adhesion kinase 1 (Homo sapiens) (UniProt Q05397). Briefly: PTK2 protein binding on printed compound slides – biochemical, small-molecule microarray, 635/667 nm fluorescence, BSA, DTT, primary screen (AID 1130).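 Also: composite of spot emission at 667 nm and signal to noise over triplicate slides.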 Particulars: 635 nm fluorescence, higher = more signal.
Focal adhesion kinase 1 (Homo sapiens), sequence (Q05397 whole entry, looked up): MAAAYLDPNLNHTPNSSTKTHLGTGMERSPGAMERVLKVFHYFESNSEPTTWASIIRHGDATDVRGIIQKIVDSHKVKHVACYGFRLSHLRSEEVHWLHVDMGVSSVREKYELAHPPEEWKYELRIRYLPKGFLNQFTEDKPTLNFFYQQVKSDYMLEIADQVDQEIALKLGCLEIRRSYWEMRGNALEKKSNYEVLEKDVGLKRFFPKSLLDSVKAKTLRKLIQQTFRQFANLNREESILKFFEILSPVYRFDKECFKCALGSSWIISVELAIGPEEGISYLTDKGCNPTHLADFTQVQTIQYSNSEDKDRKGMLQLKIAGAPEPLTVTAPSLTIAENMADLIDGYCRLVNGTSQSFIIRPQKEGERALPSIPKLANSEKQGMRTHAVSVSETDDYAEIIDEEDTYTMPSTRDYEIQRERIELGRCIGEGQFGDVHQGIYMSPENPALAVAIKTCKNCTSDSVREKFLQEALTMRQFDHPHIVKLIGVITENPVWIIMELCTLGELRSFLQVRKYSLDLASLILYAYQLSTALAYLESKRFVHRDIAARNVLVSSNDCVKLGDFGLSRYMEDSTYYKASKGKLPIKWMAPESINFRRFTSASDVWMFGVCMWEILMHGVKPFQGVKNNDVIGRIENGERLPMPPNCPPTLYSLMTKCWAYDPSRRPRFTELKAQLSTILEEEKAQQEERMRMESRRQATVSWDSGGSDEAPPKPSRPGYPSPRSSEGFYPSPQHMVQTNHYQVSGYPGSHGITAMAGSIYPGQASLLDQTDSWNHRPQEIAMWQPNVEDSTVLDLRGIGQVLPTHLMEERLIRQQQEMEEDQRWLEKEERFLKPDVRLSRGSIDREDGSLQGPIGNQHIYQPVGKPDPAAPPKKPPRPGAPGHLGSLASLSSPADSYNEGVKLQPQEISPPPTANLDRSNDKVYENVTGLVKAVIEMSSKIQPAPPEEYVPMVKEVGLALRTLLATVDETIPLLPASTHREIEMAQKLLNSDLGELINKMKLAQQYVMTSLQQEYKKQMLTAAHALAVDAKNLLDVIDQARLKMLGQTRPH
Assay [4] deals with Fibrinogen (Alexa647-labelled). Briefly: Alexa647-fibrinogen binding to printed small molecules – biochemical, small-molecule microarray, 635/667 nm fluorescence, artefact control for SMM control-protein annotation, profiling panel (AID 1131).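 Also: z-score merges 667 nm fluorescence with per-spot signal-to-noise over triplicate slides.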 Particulars: fibrinogen-A647 binding fluorescence, higher = more signal.
For assay [5], the target named is Follistatin (Homo sapiens) (UniProt P19883). Briefly: FST protein binding to printed compounds – biochemical, small-molecule microarray, 635/667 nm fluorescence, primary screen (AID 1132). Particulars: 635 nm fluorescence, higher = more signal.
Follistatin (Homo sapiens), sequence (P19883 whole entry, looked up): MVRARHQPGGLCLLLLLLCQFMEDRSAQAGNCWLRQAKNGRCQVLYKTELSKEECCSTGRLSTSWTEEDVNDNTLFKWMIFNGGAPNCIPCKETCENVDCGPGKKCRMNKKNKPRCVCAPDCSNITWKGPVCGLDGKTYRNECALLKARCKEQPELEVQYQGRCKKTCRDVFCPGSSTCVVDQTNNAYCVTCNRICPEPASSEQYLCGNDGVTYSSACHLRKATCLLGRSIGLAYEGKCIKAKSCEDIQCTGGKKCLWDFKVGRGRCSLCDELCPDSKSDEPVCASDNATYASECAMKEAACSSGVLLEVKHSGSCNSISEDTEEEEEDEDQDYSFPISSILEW
Assay [6] has as its target Fibroblast growth factor 2 (Homo sapiens) (UniProt P09038). Briefly: basic fibroblast growth factor binding to printed compounds – biochemical, small-molecule microarray, 635/667 nm fluorescence, primary screen (AID 1133). Particulars: FGF2, fluorescence 635/667, higher = more signal.
Assay [7] in a line: JC-1 mitochondrial potential readout, lung cancer cells – cell-based, A549, JC-1 fluorescence, basal, 24 h, 100 nL, profiling panel (AID 1138).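 Also: A549 lung adenocarcinoma cells under basal conditions with no added stimulus; test concentration not given here.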 Particulars: higher = more signal.
Assay [8] relates to Lefty1. Briefly: Lefty1 protein binding to printed compounds – biochemical, small-molecule microarray, 635/667 nm fluorescence, primary screen (AID 1139). Particulars: fluorescence 635/667, higher = more signal.
For assay [9], the system named is wheat germ agglutinin (Triticum aestivum), Alexa647-labelled. Briefly: Alexa647-WGA lectin binding to printed small molecules – biochemical, small-molecule microarray, 635/667 nm fluorescence, artefact control for SMM control-protein annotation, profiling panel (AID 1140).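 Also: score merges 667 nm feature emission with signal to noise over triplicate slides.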 Particulars: WGA-A647 binding, 635 nm fluorescence, higher = more signal.
Assay [10] concerns the target Luciferin 4-monooxygenase (Photinus pyralis) (UniProt P08659). Briefly: inhibition of purified Photinus pyralis luciferase – biochemical, luminescence, purified enzyme, 2006 set, primary screen (AID 1141).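 Also: cell-free assay with purified firefly luciferase at 100 ng per well in PBS; test concentration not given here.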 Particulars: purified firefly luciferase, SteadyGlo luminescence, 30 min; higher = more signal, called active from +8 up or from −8 down.
Assay [11] concerns Wnt5a (protein binding on small-molecule microarray). Briefly: small molecules binding Wnt5a protein – biophysical, small-molecule microarray, 635/667 nm fluorescence, primary screen (AID 1142).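 Also: fluorescence read at 667 nm with signal to noise per printed feature.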 Particulars: 635 nm fluorescence, higher = more signal.
A short description of assay [12]: ATP-based viability of Huh7 replicon cells – cell-based, CellTiter-Glo luminescence, basal, 48 h, cytotoxicity control for HCV replication inhibitor project, primary screen (AID 1143).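 Also: Huh7 hepatoma cells carrying a hepatitis C replication reporter with no stimulus; test concentration not given here.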 Particulars: higher = more signal, called active from +8 up or from −8 down.
The nature of assay [13]: Pseudomonas biofilm growth suppression – PAO1 strain, BacTiter-Glo luminescence, LB-PBS, primary screen (AID 1144). Particulars: P. aeruginosa PAO1 biofilm, 12 h, higher = more signal.
Assay [14] is described as follows: basal CRE-LacZ reporter activity in PC12 – cell-based, unstimulated, primary screen (AID 1145). Particulars: no forskolin, luminescence, 4.5 h, higher = more signal, called active from +8 up or from −8 down.
Assay [15] is described as follows: forskolin-driven CRE-LacZ activity in PC12 – cell-based, CRE-LacZ reporter, forskolin-stimulated, primary screen (AID 1146).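 Also: PC12 cells with 6xCRE LacZ reporter stimulated by forskolin 10 µM; beta-galactosidase reporter signal reflecting CREB driven transcription.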 The note with it: luminescence, 4.5 h, higher = more signal, called active from +8 up or from −8 down.
Assay [16] has as its target Streptavidin (Streptomyces avidinii) (UniProt P22629). Briefly: compounds binding control protein streptavidin – biophysical, small-molecule microarray, 635/667 nm fluorescence, artefact control for SMM compound annotation, primary screen (AID 1147).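 Also: signal reflects streptavidin binding to arrayed compounds as a control protein.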 The note with it: higher = more signal.
A short description of assay [17]: probe aInhba binding on compound microarray – biochemical, small-molecule microarray, 635/667 nm fluorescence, primary screen (AID 1148).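 Also: score merges 667nm spot fluorescence with signal-to-noise for antibody binding to printed compounds.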 Particulars: higher = more signal.
Assay [18] deals with Torsin-1A (Homo sapiens) (UniProt O14656). Briefly: TOR1A wild-type binding on microarray – cell lysate, small-molecule microarray, lysate, 635/667 nm, primary screen (AID 1149). The note with it: COS7 hTOR1A-WT lysate, 635 nm fluorescence, higher = more signal.
Torsin-1A (Homo sapiens), sequence (O14656 whole entry, looked up): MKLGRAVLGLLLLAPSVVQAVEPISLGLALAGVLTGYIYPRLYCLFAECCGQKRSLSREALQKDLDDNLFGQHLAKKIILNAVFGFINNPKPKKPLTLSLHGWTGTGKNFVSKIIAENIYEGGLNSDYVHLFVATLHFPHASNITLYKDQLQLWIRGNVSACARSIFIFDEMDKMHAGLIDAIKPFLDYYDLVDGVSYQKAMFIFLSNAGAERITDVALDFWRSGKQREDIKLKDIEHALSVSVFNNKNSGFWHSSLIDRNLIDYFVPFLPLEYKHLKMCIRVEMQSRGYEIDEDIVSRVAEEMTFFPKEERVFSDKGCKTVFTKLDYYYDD
Assay [19] shares this target. Briefly: torsin A mutant lysate binding on microarrays – cell lysate, small-molecule microarray, COS7 lysate, 635/667 nm fluorescence, primary screen (AID 1150).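 Also: score pools 667 nm emission and signal to noise measuring lysate protein binding.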 The note with it: COS7 hTOR1A mutant lysate, 635 nm fluorescence, higher = more signal.
Assay [20] relates to Sonic hedgehog protein (Shh). Briefly: Sonic hedgehog microarray binding compounds – biochemical, small-molecule microarray, 635/667 nm fluorescence, primary screen (AID 1151).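 Also: Shh protein binding to compounds spotted on small-molecule microarray slides; score combines spot fluorescence intensity with signal-to-noise across triplicate slides.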 Particulars: 635 nm fluorescence, higher = more signal.

Luciferin 4-monooxygenase (Photinus pyralis), sequence (P08659 whole entry, looked up): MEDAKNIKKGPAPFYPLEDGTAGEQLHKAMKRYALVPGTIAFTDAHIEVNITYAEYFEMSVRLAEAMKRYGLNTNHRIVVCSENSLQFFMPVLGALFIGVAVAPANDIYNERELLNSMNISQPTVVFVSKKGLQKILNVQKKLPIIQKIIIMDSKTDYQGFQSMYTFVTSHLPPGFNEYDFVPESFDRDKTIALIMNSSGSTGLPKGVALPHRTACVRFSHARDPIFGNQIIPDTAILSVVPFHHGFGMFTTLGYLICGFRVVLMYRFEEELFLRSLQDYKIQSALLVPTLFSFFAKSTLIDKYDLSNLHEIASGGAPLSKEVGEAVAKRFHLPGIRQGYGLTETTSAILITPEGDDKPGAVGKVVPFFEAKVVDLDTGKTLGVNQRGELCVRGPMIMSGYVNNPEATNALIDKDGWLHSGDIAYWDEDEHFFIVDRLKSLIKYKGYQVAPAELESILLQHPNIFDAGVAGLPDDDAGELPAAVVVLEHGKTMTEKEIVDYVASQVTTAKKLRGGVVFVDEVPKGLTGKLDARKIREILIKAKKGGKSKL
Streptavidin (Streptomyces avidinii), sequence (P22629 whole entry, looked up): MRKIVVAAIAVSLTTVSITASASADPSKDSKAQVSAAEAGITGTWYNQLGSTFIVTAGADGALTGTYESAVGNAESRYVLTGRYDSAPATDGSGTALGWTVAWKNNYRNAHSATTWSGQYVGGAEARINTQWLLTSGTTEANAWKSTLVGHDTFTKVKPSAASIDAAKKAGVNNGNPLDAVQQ
Fibroblast growth factor 2 (Homo sapiens), sequence (P09038 whole entry, looked up): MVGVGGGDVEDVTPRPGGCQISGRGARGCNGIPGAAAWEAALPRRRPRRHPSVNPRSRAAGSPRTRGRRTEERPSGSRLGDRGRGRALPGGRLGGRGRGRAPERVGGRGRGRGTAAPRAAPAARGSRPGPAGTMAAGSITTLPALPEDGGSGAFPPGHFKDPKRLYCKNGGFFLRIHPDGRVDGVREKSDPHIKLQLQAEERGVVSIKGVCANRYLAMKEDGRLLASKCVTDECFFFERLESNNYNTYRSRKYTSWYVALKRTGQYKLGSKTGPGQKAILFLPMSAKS

Turning to `COc1cccc(C)c1NC(=O)O[C@H]1[C@H](OC(=O)Nc2ccccc2-c2ccccc2)[C@@H](OC(=O)Nc2ccccc2-c2ccccc2)[C@@H](OC)O[C@@H]1CO`, the composite z-score was 1 in [1]; 1.25 in assay [2]; 1.29 in assay [3]; 1.02 in assay [4]; 1.27 in [5]; 0.317 in assay [6]. Also, the composite z-score came out at 0.719 in [8]; 0.55 in [9]; 0.933 in assay [11]; 1 in assay [16]; 0.179 in assay [17]; 0.631 in assay [18]. Besides, the composite z-score in assay [19] was found to be 1.23; in assay [20], 0.457. In addition, the z-score in [7] is -0.158; in [10], -0.742 (inactive); in [12] it was -5.6 (inactive); in assay [13] it was -0.325 (inactive); in assay [14], 1.13 (inactive); in assay [15], -1.05 (inactive).

Take `COc1ccc([Si](C)(C)[C@H]2[C@H](CC(=O)N(CCO)Cc3ccccc3)O[C@@]3(C(=O)N(Cc4cccc(N5CCCCC5=O)c4)c4ccccc43)[C@@H]2C)cc1`: the composite z-score in [1] worked out at 1.13; in assay [2] it was 0.694; in assay [3], 0.18; in [4], 0.267; in [5] it was 0.724; in [6] it was 1.23. The composite z-score in [8] was 0.931; in assay [9] it was 0.311; in [11], 0.0763; in assay [16], 0.0037; in assay [17] it was -0.0719; in assay [18] it was 0.444. Further, the composite z-score in [19] came to 0.793; in assay [20], 2.13. Besides, the z-score was -0.153 in assay [7]; -1.55 (inactive) in assay [10]; -4.74 (inactive) in assay [12]; -0.937 (inactive) in [13]; 3.13 (inactive) in assay [14]; -1.32 (inactive) in assay [15].

Consider `CCCCN1CC=CC23O[C@@H]4/C=C\CCC(C)OC(=O)C4[C@H]2C(=O)N(CCO)[C@@H]3C1=O` (stereo not given in full), for which the composite z-score in assay [1] was 3.24; in [2] it was -0.424; in assay [3] it was 0.548; in [4], -1.18; in [5], -0.531; in assay [6], -1.49. Besides, the composite z-score in assay [8] was 0.0422; in [9], -0.169; in assay [11] it was -0.122; in assay [16], -1.52; in assay [17], -0.0494; in assay [18], 2.84. Besides, the composite z-score was 2.94 in [19] and -0.0956 in [20]. The z-score was -0.145 in assay [7]; 1.1 (inactive) in [10]; -1.08 (inactive) in assay [12]; -1.31 (inactive) in assay [13]; -0.627 (inactive) in assay [14]; -0.0432 (inactive) in assay [15].

On to `CCCCCCc1nc(Cc2cc(OC)c(OC)c(OC)c2)c(C)c2c1[Si](C(C)C)(C(C)C)OC2`, for which the composite z-score in assay [1] was 0.0303; in assay [2], 0.127; in [3], -0.38; in [4], -0.24; in assay [5], 0.281; in assay [6], 0.444. The composite z-score is 0.267 in assay [8]; 0.108 in [9]; 0.0854 in assay [11]; -0.0336 in [16]; 0.0275 in assay [17]; 0.246 in assay [18]. Further, the composite z-score in [19] came to 0.0486; in assay [20], 0.372. Besides, the z-score was 0.374 in assay [7]; -0.123 (inactive) in assay [10]; -3.36 (inactive) in assay [12]; -1.44 (inactive) in assay [13]; 0.367 (inactive) in assay [14]; -0.634 (inactive) in [15].

Consider `C=C(COC)/C(=C/C[C@@H](OC(=O)c1ccncc1)c1ccccc1OCCO)c1cnc2ccccc2c1`, for which the composite z-score in assay [1] is 1.27; in assay [2] it was 1.17; in assay [3], 0.276; in [4], 0.848; in assay [5], 1.47; in assay [6], 1.6. The composite z-score in assay [8] was determined as 1.56; in assay [9], 1.39; in assay [11], 1.09; in assay [16], 1.93; in assay [17], 0.0422; in assay [18], 0.113. Further, the composite z-score was determined as 1.15 in [19] and 2.07 in [20]. Moreover, the z-score in assay [7] was 1.5; in assay [10], -1.17 (inactive); in assay [12] it was -3 (inactive); in [13], 1.45 (inactive); in assay [14], 18.2 (active); in assay [15], 1.24 (inactive).

Turning to `C[N+](C)(C)CCCC[C@@H]1NC(=O)[C@H]2C[C@@H](C(=O)O)[C@@H](c3ccc(O)cc3)N2C1=O`, the composite z-score is 1.04 in assay [1]; 0.123 in assay [2]; -0.216 in assay [3]; -0.223 in assay [4]; 0.864 in [5]; 0.948 in assay [6]. For the same molecule, the composite z-score in assay [8] was 0.155; in assay [9], -0.185; in assay [11], 0.0425; in assay [16] it was -0.206; in assay [17], 0.0051; in assay [18] it was 0.049. Also, the values for the composite z-score in assay [19] and in assay [20] were 0.38 and 1.22, respectively. Further, the z-score was 1.49 in assay [7]; -1.93 (inactive) in assay [10]; -0.497 (inactive) in assay [12]; -1.19 (inactive) in [13]; 0.285 (inactive) in assay [14]; -0.744 (inactive) in assay [15].

Turning to `CCCCC(=C=CC[C@@H](O)c1ccccc1OCCO)C[C@@H](O)c1ccccn1`, the composite z-score in assay [1] was -0.242; in assay [2] it was 0.451; in assay [3], 0.36; in assay [4] it was 0.296; in [5], 0.638; in assay [6] it was 0.356. For the same molecule, the composite z-score in [8] was 0.699; in assay [9] it was -0.306; in assay [11] it was -0.11; in assay [16], -0.231; in [17], -0.024; in [18], -0.245. The composite z-score worked out at 0.495 in assay [19] and 0.897 in assay [20]. The z-score was 0.969 in assay [7]; -0.96 (inactive) in assay [10]; -0.675 (inactive) in assay [12]; -0.138 (inactive) in assay [13]; 2.72 (inactive) in assay [14]; -0.446 (inactive) in [15].

Turning to `[N-]=[N+]=NCc1ccccc1[C@H]1OC(c2ccc(OCCCO)cc2)=N[C@@]1(Cc1ccccc1N=[N+]=[N-])C(N)=O`, the composite z-score stood at 1.03 in assay [1]; 1.14 in assay [2]; 0.579 in assay [3]; 1.01 in assay [4]; 1.21 in [5]; 0.27 in assay [6]. For the same molecule, the composite z-score worked out at 0.174 in assay [8]; 1.21 in assay [9]; 0.395 in [11]; 1.23 in [16]; 0.472 in [17]; 1.55 in [18]. The composite z-score in assay [19] is 0.949; in assay [20], 0.183. The z-score in assay [7] was 0.145; in assay [10], -3.23 (inactive); in assay [12], -1.38 (inactive); in [13], -1.13 (inactive); in assay [14] it was 0.0451 (inactive); in [15] it was -0.697 (inactive).

Take `C=C[C@H](C)[C@@H](OC(=O)Nc1ccc(SC)cc1)c1ccc(OCCO)cc1`: the composite z-score was 2.21 in assay [1]; 1.14 in assay [2]; 0.461 in assay [3]; -1.15 in assay [4]; 0.629 in assay [5]; 0.2 in assay [6]. For the same molecule, the composite z-score in [8] was 0.265; in assay [9], 0.827; in assay [11], 0.179; in assay [16], -0.363; in assay [17], 0.36; in [18], -0.0803. In addition, the composite z-score in [19] was 0.278; in assay [20], 1.98. Also, the z-score is -1.8 in assay [7]; -7.41 (inactive) in [10]; -2.91 (inactive) in assay [12]; -0.567 (inactive) in [13]; 6.08 (inactive) in assay [14]; -0.24 (inactive) in [15].

Source of the values: PubChem BioAssay.
